SMILES strings stand for the structures. This is part of a sample that, as a whole, favours compounds with a hit. Of some 83,000 tested, about 20% had one in any assay.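 Single-dose data. Exposure time 48 hours. Values below 10 considered active.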 Values without a mark were called inactive. The source made the active and inactive calls.

Among the test systems are HCT-15 colon; HT29 colon; SNB-75 CNS; SNB-19 CNS; U251 CNS; PC-3 prostate; SK-MEL-5 melanoma; LOX IMVI melanoma; SK-MEL-28 melanoma; SK-MEL-2 melanoma; EKVX NSCLC; SN12C renal; UO-31 renal; TK-10 renal; ACHN renal; CAKI-1 renal; CCRF-CEM leukemia; MOLT-4 leukemia; A498 renal; UACC-62 melanoma.
Holding throughout (test): NCI-60 one-dose screen, 48 h (100 = growth as untreated, 0 = no growth, -100 = all killed)
Holding throughout (details): 10 µM unless noted

As to `CC(=O)OCCCCCNc1ccccc1`, the growth in the test on HCT-15 colon is 107%; with HT29 colon, 99.2%; with SNB-75 CNS, 103%; in the test on SNB-19 CNS it was 107%; in the test on U251 CNS, 100%; in the test with PC-3 prostate, 100%. Also, the growth is 106% in the test on SK-MEL-5 melanoma; 100% with LOX IMVI melanoma; 106% in the test with SK-MEL-28 melanoma; 102% with SK-MEL-2 melanoma; 104% in the test on EKVX NSCLC; 103% in the test with SN12C renal. Besides, the growth was 88.1% with UO-31 renal; 107% with TK-10 renal; 101% in the test with ACHN renal; 95.7% with CAKI-1 renal; 103% with CCRF-CEM leukemia; 91.3% in the test with MOLT-4 leukemia.
As for `O=C(Nc1ccc(Cl)cc1)Nc1ccc(Cl)c(Cl)c1`, the growth in the test with HCT-15 colon was 3.42% (active); with HT29 colon, 28.6%; with SNB-75 CNS it was 51.7%; with SNB-19 CNS it was 15.9%; in the test on U251 CNS, 8.94% (active); in the test with PC-3 prostate it was 9.37% (active). Further, the growth in the test on SK-MEL-5 melanoma was 24.1%; in the test on LOX IMVI melanoma it was 7.43% (active); with SK-MEL-28 melanoma, 35.4%; in the test with SK-MEL-2 melanoma it was 13.3%; in the test with EKVX NSCLC, 18.8%; in the test on SN12C renal it was 6.47% (active). Besides, the growth in the test with UO-31 renal is 9.73% (active); in the test with TK-10 renal, 12.5%; with ACHN renal, -9.93% (active); in the test on CAKI-1 renal, -1.31% (active); in the test with A498 renal it was 11.4%; in the test on CCRF-CEM leukemia, 6.06% (active). In addition, the growth in the test with MOLT-4 leukemia is 6.56% (active).
Regarding `CCCCCCCCCCCCC1CCC/C=C\CCC(=O)O1` (centres undefined), the growth was 101% with HCT-15 colon; 102% in the test with HT29 colon; 84.6% in the test with SNB-75 CNS; 101% in the test on SNB-19 CNS; 110% in the test with U251 CNS; 87% in the test on PC-3 prostate. Further, the growth was 104% in the test on SK-MEL-5 melanoma; 105% in the test on LOX IMVI melanoma; 118% with SK-MEL-28 melanoma; 96.2% in the test on SK-MEL-2 melanoma; 97.1% with EKVX NSCLC; 105% with SN12C renal. Further, the growth in the test with UO-31 renal is 90.4%; with TK-10 renal, 97.7%; with ACHN renal, 107%; in the test with CAKI-1 renal, 111%; in the test with A498 renal it was 117%; in the test with CCRF-CEM leukemia it was 76.4%. Moreover, the growth in the test on MOLT-4 leukemia was -8.63% (active).
Turning to `C#CCn1cc(C=C2C(=O)NC(=S)NC2=O)c2cc(Cl)ccc21`, the growth in the test with HCT-15 colon was -23% (active); in the test on HT29 colon, 13.6%; with SNB-75 CNS it was 43.9%; with SNB-19 CNS, 13.2%; in the test with U251 CNS, 3.31% (active); in the test on PC-3 prostate it was 8.39% (active). Further, the growth in the test with SK-MEL-5 melanoma is 40.8%; in the test on UACC-62 melanoma it was 1.1% (active); with SK-MEL-28 melanoma it was -26.5% (active); in the test with SK-MEL-2 melanoma, 89.1%; with EKVX NSCLC, 67.2%; in the test on SN12C renal it was -34.9% (active). In addition, the growth with UO-31 renal is -73.4% (active); in the test on TK-10 renal it was 16.1%; in the test with ACHN renal it was -25.2% (active); in the test with CAKI-1 renal, 9.84% (active); in the test on A498 renal it was -1.83% (active); in the test on CCRF-CEM leukemia, 0.645% (active). Besides, the growth in the test with MOLT-4 leukemia is 5.59% (active).
For `CS(=O)(=O)c1ccc(-c2cc3c(oc2=O)-c2ccccc2OC3O)cc1` (centres undefined), the growth was 94.4% in the test with HCT-15 colon; 105% in the test on HT29 colon; 84.6% with SNB-75 CNS; 89% with SNB-19 CNS; 97.7% in the test with U251 CNS; 89.8% in the test on PC-3 prostate. Further, the growth with SK-MEL-5 melanoma is 101%; in the test with LOX IMVI melanoma it was 98%; with SK-MEL-28 melanoma, 101%; in the test on SK-MEL-2 melanoma, 99.2%; in the test on EKVX NSCLC, 98.4%; in the test with SN12C renal, 104%. Also, the growth is 74% in the test on UO-31 renal; 99.9% with TK-10 renal; 98.6% in the test with ACHN renal; 75.4% with CAKI-1 renal; 87.7% in the test on A498 renal; 58.9% with CCRF-CEM leukemia.
For the compound `O=C1CCCN1c1cccc2cccnc12`, the growth with HCT-15 colon was 101%; in the test with HT29 colon, 103%; with SNB-75 CNS, 83.1%; in the test on SNB-19 CNS it was 91%; in the test on U251 CNS it was 96.4%; in the test with PC-3 prostate it was 107%. Further, the growth was 99.1% in the test on SK-MEL-5 melanoma; 104% in the test with UACC-62 melanoma; 113% in the test with SK-MEL-28 melanoma; 104% in the test with SK-MEL-2 melanoma; 91.5% in the test with EKVX NSCLC; 102% with SN12C renal. In addition, the growth is 81.2% in the test with UO-31 renal; 88.5% in the test with TK-10 renal; 102% in the test on ACHN renal; 91.9% with CAKI-1 renal; 107% in the test with CCRF-CEM leukemia; 102% in the test on MOLT-4 leukemia.
Turning to `COc1ccc(Cl)cc1NC(=O)c1c(NC(=O)C(F)(F)C(F)(F)F)sc2c1CCCCC2`, the growth with HCT-15 colon is 14.9%; in the test on HT29 colon it was 3.87% (active); in the test on SNB-75 CNS, -9.76% (active); in the test on SNB-19 CNS, 14.5%; with U251 CNS, 7.27% (active); in the test with PC-3 prostate, 5.18% (active). Also, the growth in the test with SK-MEL-5 melanoma was -58.3% (active); with LOX IMVI melanoma it was 17.6%; in the test on SK-MEL-28 melanoma, 23.3%; in the test on SK-MEL-2 melanoma, -30% (active); with EKVX NSCLC, -5.45% (active); in the test with SN12C renal it was 5.95% (active). Moreover, the growth in the test on UO-31 renal is 1.55% (active); in the test with TK-10 renal, 10.7%; in the test with ACHN renal, 1.54% (active); with CAKI-1 renal it was -13.6% (active); in the test on A498 renal, -45.1% (active); with MOLT-4 leukemia, 8.91% (active).
With `CCN(CC)CCCC(C)Nc1cc(-c2cccc(OC(F)(F)F)c2)nc2ccc(N3CCCC3)cc12` (centres undefined), the growth is -14.1% (active) in the test on HCT-15 colon; -24.1% (active) with HT29 colon; 66.5% in the test on SNB-75 CNS; 24.2% in the test with SNB-19 CNS; -58.4% (active) in the test with U251 CNS; 14.3% in the test on PC-3 prostate. The growth with SK-MEL-5 melanoma is -98.1% (active); in the test with UACC-62 melanoma, -86.5% (active); with SK-MEL-28 melanoma, -93% (active); in the test with SK-MEL-2 melanoma it was -71.2% (active); in the test on EKVX NSCLC, 49.9%; with SN12C renal it was 38.1%. The growth in the test with UO-31 renal was 23.7%; with TK-10 renal, 12.2%; with ACHN renal, -19.5% (active); in the test on CAKI-1 renal, -53% (active); in the test on A498 renal, 29.4%; with CCRF-CEM leukemia it was -22.4% (active). Besides, in the test with MOLT-4 leukemia, the growth is 2.34% (active).
Consider `NC(=S)N/N=C(/c1ccccc1)c1ccccc1N`, for which the growth in the test with HCT-15 colon was 84.7%; with HT29 colon, 54.8%; in the test on SNB-75 CNS, 101%; in the test with SNB-19 CNS it was 101%; with U251 CNS, 95.6%; in the test on PC-3 prostate, 67.3%. The growth was 92.3% in the test on SK-MEL-5 melanoma; 93.9% in the test on UACC-62 melanoma; 109% in the test with SK-MEL-28 melanoma; 103% in the test on SK-MEL-2 melanoma; 66.1% in the test with EKVX NSCLC; 85% in the test with SN12C renal. Besides, the growth was 62.8% in the test with UO-31 renal, 80.9% in the test with CAKI-1 renal, 60.2% with CCRF-CEM leukemia and 52.7% in the test with MOLT-4 leukemia.

Source of the values: PubChem BioAssay (NCI).
